Screening data: PubChem, National Center for Advancing Translational Sciences (NCATS)
An excerpt weighted towards active compounds, which were near 9.9% of everything screened.
KDM4E inh: inhibitors of human JMJD2E histone demethylase; B2RXH2; JMJD2E catalytic domain, FDH-coupled NADH fluorescence (FDH is formaldehyde dehydrogenase); Potency, µM (doses to about 57.1 µM), inactives show at the top dose activity change, negative = inhibition, most hits filed as inhibitors; actives 1.6% (n = 230,000); AID 2147;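 note: 0% = wells with enzyme and -100% = buffer wells without enzyme; nearly all actives have a fitted effect of over 50% in size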
Tau fibril FP: blocks human tau fibril formation measured by polarization | P10636 | K18 P301L tau heparin fibrillization, Alexa594 FP, 6 h | Potency, µM (series often up to 57.7 µM), for inactives: top-dose activity, negative = inhibition, hits mostly inhibitors | actives 0.39% (n = 280,000); active = well fitted curve in the direction sought with a large enough effect; inconclusive = small, poorly fitted or top-dose-only effect, or another doubt; inactive = no such curve, though single readings can be large; an effect the other way counts as inactive or inconclusive; note: nearly all actives have a fitted effect of over 55% in size
Target sequence (P10636 561-689 P618L limits assumed): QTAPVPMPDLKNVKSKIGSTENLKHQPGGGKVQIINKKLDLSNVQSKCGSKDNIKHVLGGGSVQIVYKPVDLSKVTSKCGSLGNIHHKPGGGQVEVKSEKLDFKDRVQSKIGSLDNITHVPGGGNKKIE
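Human tau K18 […] P301L fragment, 15 uM unlabeled plus 0.24 uM Alexa 594-labeled tau (final), with compound and 20 uM heparin in 100 mM sodium acetate pH 7; 6 hr at 37 C, then Alexa 594 FP read.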
HPGD block: HPGD (human) dehydrogenase inhibition. P15428. purified HPGD, NADH fluorescence kinetic, PGE2 substrate. Potency, µM, inactives show top-dose activity change, negative = inhibition, usual class: inhibitors. actives 4.3% (n = 150,000). AID 894
Target sequence (P15428 whole entry, looked up): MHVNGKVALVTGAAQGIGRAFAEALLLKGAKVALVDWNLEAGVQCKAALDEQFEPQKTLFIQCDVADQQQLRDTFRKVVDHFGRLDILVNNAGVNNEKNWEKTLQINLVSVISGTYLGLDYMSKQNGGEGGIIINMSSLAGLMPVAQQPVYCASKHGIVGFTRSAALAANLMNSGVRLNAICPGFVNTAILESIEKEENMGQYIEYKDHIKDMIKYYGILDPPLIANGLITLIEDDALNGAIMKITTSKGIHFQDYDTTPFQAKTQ
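20 nM HPGD preincubated 15 min at room temperature with compound in 50 mM Tris-HCl pH 8, 0.01% Tween 20. Started with 1 mM NAD+ and 30 uM prostaglandin E2; NADH fluorescence (360/450 nm) read 5 times over 30-s intervals, last minus first.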
ALDH1A1 inh: inhibitors of human aldehyde dehydrogenase 1A1; Purified ALDH1A1, NADH fluorescence, propionaldehyde substrate; Potency, µM (doses to about 75.3 µM), for the others: at the top dose activity, negative = inhibition, most hits filed as inhibitors; P00352; actives 7.3% (n = 220,000);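 note: plate controls were no enzyme wells and a reference inhibitor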
Tau fluor cs: counter-screen for tau fibril formation inhibitors; tau K18 P301L Alexa594 fluorescence, heparin fibrillization; Potency, µM (highest dose often 57.7 µM), for inactives: at the top dose activity change, negative = decrease; actives 0.93% (n = 280,000); active = well fitted curve in the direction sought with a large enough effect; inconclusive = small, poorly fitted or top-dose-only effect, or another doubt; inactive = no such curve, though single readings can be large; an effect the other way counts as inactive or inconclusive; note: nearly all actives have a fitted effect of over 55% in size
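Human K18 P301L tau (15 uM unlabeled plus 0.24 uM Alexa 594-labeled, final) in 100 mM sodium acetate pH 7 was mixed with compound and 20 uM heparin and incubated 6 hr at 37 C.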
Tau ThT inhib: tau fibrillization inhibition (ThT binding). P10636. recombinant tau K18 P301L (four-repeat tau fragment), heparin-induced fibrillization, ThT fluorescence. Potency, µM (titrated, usually from 57.4 µM), for inactives: at the top dose activity, negative = inhibition, actives largely listed as inhibitors. actives 2.1% (n = 270,000); active = well fitted curve in the direction sought with a large enough effect; inconclusive = small, poorly fitted or top-dose-only effect, or another doubt; inactive = no such curve, though single readings can be large; an effect the other way counts as inactive or inconclusive; note: nearly all actives have a fitted effect of over 55% in size
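Recombinant human tau K18 fragment […] carrying P301L, 15 uM unlabeled plus 0.24 uM Alexa 594-labeled, was fibrillized with 20 uM heparin in 100 mM sodium acetate pH 7 for 6 hr at 37 C; 30 uM ThT fluorescence read after 1 hr.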
The depositor's hits bear a star; i = inactive; ? = inconclusive; . = no result given; ! = not confirmed by another sample; [ ] = dose if it differs, or a comment. Unless noted, calls come from the whole dose curve; as a rule, active = well fitted inhibition curve with a large enough effect (not every such curve was filed as active); inconclusive = small, poorly fitted or top-dose-only effect, or another doubt; inactive = no such curve, though single readings can be large or run the other way. Unless noted, % is set by controls: 0 for no effect and ±100 for the full control effect; potency is the fitted concentration of half-maximal effect.

SMILES	KDM4E inh	Tau fibril FP	HPGD block	ALDH1A1 inh	Tau fluor cs	Tau ThT inhib
COc1cccc([C@H]2Nc3ccc(S(=O)(=O)Nc4cc(C)ccc4C)cc3[C@H]3C=CC[C@H]32)c1	.	4.3%	.	.	?	?
CCOc1ccc(NC(=O)Cn2c(=O)cc(C)c3c(C)nn(-c4ccc(CC)cc4)c32)cc1	.	-10.1%	.	.	7.5%	5.7%
CC(=O)c1ccc(NC(=O)Nc2ccc([N+](=O)[O-])cc2)cc1	-4.0%	?	-5.4%	12.1%	?	?
COC(=O)Cn1c(=NC(=O)C(C)C)sc2c(C)cc(C)cc21	1.6%	-0.9%	-12.3%	-12.6%	-1.7%	-8.3%
COc1ccc(OC)c(NC(=O)CSc2ccc3ccccc3c2)c1	-6.2%	-13.5%	.	11.2µM*	-22.1%	?
CCOC(=O)c1c(S(=O)(=O)NCC(=O)Nc2ccc(C)c(N(C)C)c2)c(C)n(C)c1C	.	-4.6%	.	.	-12.5%	-10.2%
Cc1ccccc1-c1noc(CCC(=O)NCC2CCCO2)n1 (stereo unspecified)	-22.6%	0.1%	15.8µM*	2.5%	-7.5%	-13.0%
O=C(Nc1ccon1)c1ccc(N2CCCCC2)c([N+](=O)[O-])c1	-2.3%	-1.7%	.	12.6µM*	-16.3%	?
CCn1c(C)c(C(C)=O)c(N2CCN(c3cccc(Cl)c3)CC2)nc1=S	?	-5.7%	?	14.1µM*	-19.8%	?
CCOC(=O)COc1ccc(S(=O)(=O)NCCC2=CCCCC2)cc1	1.6%	1.9%	-10.5%	31.6µM*	-9.1%	-3.1%
CCCOc1ccccc1C1C(C(=O)Nc2ccccc2)=C(C)Nc2nnnn21 (stereo unspecified)	.	-2.1%	.	.	-22.8%	-8.9%
CN(C(=O)c1ccccc1C(=O)OCC(=O)NC(=O)NC(C)(C)C)C1CCCCC1	0.8%	1.0%	.	5.6%	-0.5%	-5.6%
Cc1cc2n(n1)SC(Nc1cc(Cl)ccc1Cl)N2 (stereo unspecified)	-1.9%	7.3%	-18.5%	3.55µM*	-5.8%	-8.7%
O=C(Cc1coc2cc3c(cc12)CCC3)NC1CCCCCCC1	2.0%	6.0%	14.1µM*	-0.3%	-8.9%	-11.0%
CCN(CC)C(=O)c1sc(NC(=O)c2ccc(C)c([N+](=O)[O-])c2)c(C#N)c1C	-4.4%	-6.1%	28.2µM*	-1.3%	-13.2%	-5.4%
CCOC(=O)C1CCCN(C(=O)c2cc3nc(-c4cccc(OC)c4)cc(C(F)(F)F)n3n2)C1 (stereo unspecified)	?	0.0%	15.8µM*	?	-6.9%	?
Brc1cc2c(cc1/C=N/Nc1nc(N3CCOCC3)nc(N3CCOCC3)n1)OCO2	-19.8%	0.6%	-14.7%	20µM*	-1.9%	-4.5%
CCOc1ccc(OCc2ccc(C(=O)N/N=C(\C)c3ccccn3)cc2)cc1	-8.5%	7.7%	.	?	-1.8%	?
COc1ccc(OC)c(NC(=O)Cn2c(=O)c3cccn3c3ccccc32)c1	.	3.16µM*	.	.	?	?
CCc1ccc(NC(=O)CC2C(=O)N(c3ccc(C)cc3)C(=O)N2CCc2ccncc2)cc1 (stereo unspecified)	-15.0%	-13.8%	.	3.55µM*	-19.4%	-0.1%
CCc1cccc(C)c1NC(=S)NCc1cccn1C	6.7%	2.9%	-15.1%	14.1µM*	-8.2%	-2.6%
Cc1ccc(-c2noc(-c3nnn(CC(=O)Nc4ccc(C)c(Cl)c4)c3N)n2)cc1	.	-9.7%	.	.	2.1%	7.9%
CN(C)C(=O)NC(Nc1ccc(Cl)cc1Cl)C(Cl)(Cl)Cl (stereo unspecified)	1.0%	4.2%	-2.8%	-2.9%	-12.9%	-10.9%
COc1ccc(-c2nnc3ccc(SC(C(C)=O)C(C)=O)nn23)cc1OC	?	-0.7%	14.1µM*	-10.2%	-7.1%	-5.5%
Fc1cccc(-c2csc(-c3ccno3)n2)c1	?	-3.0%	.	22.4µM*	-1.7%	-3.3%
SMILES	KDM4E inh	Tau fibril FP	HPGD block	ALDH1A1 inh	Tau fluor cs	Tau ThT inhib
CC(=O)NCCc1c[nH]c2ccc(O)cc12	?	?	11.2µM*!	-4.9%	?	?
CCCOC(=O)c1ccc(NC(=O)c2ccccc2[N+](=O)[O-])cc1	4.3%	-6.8%	.	?	-29.2%	-14.2%
CCOC(=O)/C(=N\Nc1ccc(Cl)cc1)c1csc(Nc2ccccc2)n1	-2.0%	?	?	0.8%	4.47µM*[quencher]	?
O=C(O)c1ccccc1NS(=O)(=O)c1ccc(NNC(=S)Nc2ccc(OC(F)F)cc2)c([N+](=O)[O-])c1	-19.1%	25.1µM*	.	3.55µM*	10µM*[quencher]	7.08µM*
CCOc1cc(CNc2ccc3[nH]c(=O)[nH]c3c2)ccc1OCC(=O)NC(C)(C)C	?	?	?	?	?	12.6µM*
CCCSc1cc(NCCOC(=O)CCC)c([N+](=O)[O-])c2nonc12	-3.2%	9.1%	-16.8%	?	?	?
CN(C)CCNCCN	.	.	-6.2%	4.2%[13.5 µM]	.	.
COc1cc([N+](=O)[O-])ccc1NC(=O)CCCOc1cc(C)ccc1C	-3.5%	-7.1%	-18.9%	28.2µM*	?	?
COc1ccc2[nH]cc(CCNc3ncncc3-c3ccccc3Cl)c2c1	.	.	.	-5.6%	.	.
O=C(NCc1ccccc1)c1ccc2nc(-c3ccco3)c(-c3ccco3)nc2c1	?	?	?	?	?	14.1µM*
C=C1C2c3ccccc3C(CC2(C)O[Si](C)(C)C)N1C(=O)OC (stereo unspecified)	3.4%[11.4 µM]	3.9%[11.6 µM]	-2.3%	3.1%[13.5 µM]	1.8%[11.6 µM]	8.9%[11.5 µM]
CCN(CC)S(=O)(=O)c1ccc(C(=O)Nc2nnc(-c3ccco3)o2)cc1	?	-2.8%	.	3.5%	-12.5%	-9.7%
COc1ccccc1CN1CCNC(=O)C1CC(=O)NCCCn1cccn1 (stereo unspecified)	-24.4%	-2.3%	.	25.1µM*	0.5%	-8.6%
Cc1ccc(Nc2nnc(SCC(=O)Nc3cccc(S(=O)(=O)NC4=NCCCCC4)c3)s2)cc1	0.3%	7.0%	-18.4%	-13.0%	?	-10.0%
CO/C=C\C=C/c1nnn(-c2ccc(Cl)cc2)n1	25.1µM*	8.0%	-14.9%	25.1µM*	12.4%	-15.3%
